The target of assay [1] is Lysosomal acid glucosylceramidase (Homo sapiens) (UniProt P04062). Description: Glucocerebrosidase-p2 (AID 348; in the data active means potency below about 10 µM; further: potency means the concentration at half of the fitted maximal effect). Particulars: purified GBA, blue fluorogenic substrate, 40 min. Put shortly:
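Compounds titrated from 0.6 nM upwards against 0.2 nM enzyme in pH 5.9 citric acid/KH2PO4, taurocholate, tween-20; blue fluorogenic substrate 80 uM, 40 min room temperature, stopped and read Ex 365/Em 440 for AC50.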

Assay [2] can be described thus: AP1 Signaling Pathway (AID 357). Further: on the % scale 0 is the no-effect control and ±100 the full control effect. Conditions: ME-180 AP-1-bla reporter, EGF-induced, beta-lactamase ratio, 5 h; at 7.69 µM (top of the series) unless noted. Put shortly: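 Read-out was the 460nm/530nm emission ratio (excitation 405nm) after CCF4 loading for 2.5 hours at room temperature. Cells carried an AP-1-driven beta-lactamase reporter, were stimulated with EC50 EGF plus compound for 5 hours, and AC50 values came from titrations.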

In assay [3] the target is Cytochrome P450 1A2 (Homo sapiens) (UniProt P05177). Description: p450-cyp1a2 (AID 410; calls by dose curve; further: potency means the concentration at half of the fitted maximal effect). Particulars: recombinant CYP1A2, luciferin-ME demethylation, luminescence; series mostly up to 57 µM. The method, boiled down: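 Luminescent readout of luciferin formed from Luciferin-ME by human CYP1A2; data normalized against complete inhibition by 57 uM furafylline. Enzyme 20nM, substrate 100uM at Km, 100mM KPO4 buffer, 60 min reaction at room temperature.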
Sequence of Cytochrome P450 1A2 (Homo sapiens) (P05177 whole entry, looked up): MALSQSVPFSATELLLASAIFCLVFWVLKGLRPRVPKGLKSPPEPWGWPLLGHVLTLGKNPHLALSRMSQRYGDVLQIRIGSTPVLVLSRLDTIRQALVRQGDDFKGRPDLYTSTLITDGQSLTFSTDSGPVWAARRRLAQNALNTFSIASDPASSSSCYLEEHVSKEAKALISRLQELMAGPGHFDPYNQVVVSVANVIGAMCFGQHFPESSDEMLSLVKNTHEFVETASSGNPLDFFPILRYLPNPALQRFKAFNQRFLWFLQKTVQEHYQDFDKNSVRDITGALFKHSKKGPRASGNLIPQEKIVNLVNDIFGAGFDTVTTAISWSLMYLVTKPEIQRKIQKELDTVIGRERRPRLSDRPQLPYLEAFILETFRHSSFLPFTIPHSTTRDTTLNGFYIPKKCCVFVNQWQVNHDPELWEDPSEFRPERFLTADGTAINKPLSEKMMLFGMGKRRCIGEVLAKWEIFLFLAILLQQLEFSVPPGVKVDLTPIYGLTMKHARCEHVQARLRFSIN

A short description of assay [4]: NFAT Signaling Pathway (AID 444).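 Further: carbachol stimulus at about its EC50 of 1 µM final; on the % scale 0 is the no-effect control and ±100 the full control effect.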 Conditions: Jurkat NFAT-bla M1, carbachol, beta-lactamase ratio, 5 h; at 7.69 µM (top of the series) unless noted. The method, boiled down:
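Jurkat cells with NFAT-driven β-lactamase reporter and co-expressed M1 receptor, stimulated with carbachol (final 1 uM, ~EC50), compound titration, 5 h at 37 °C. CCF4 loaded 1 h at RT; 460/530 nm ratio gave %activity and AC50.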

A short description of assay [5]: Stat Signaling Pathway (AID 446).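 Further: ME-180 cervical cancer cells given 40 pM IL-6 alongside compound; SIE-controlled beta-lactamase reporter measured as 460/530 nm FRET emission ratio; on the % scale 0 is the no-effect control and ±100 the full control effect.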 Conditions: ME-180 SIE beta-lactamase reporter, IL-6 stimulated, 5 h; at 7.69 µM (top of the series) unless noted. Put shortly: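 Screening format detects activators and inhibitors alike: ME-180 SIE-bla cells stimulated at 40 pM IL-6 for 5 hrs with compound, then dual-emission beta-lactamase read at 405 nm excitation.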
Assay [6] has as its target Glucocorticoid receptor (Homo sapiens) (UniProt P04150). Description: GR-EFC Redistribution (AID 451; calls by dose curve; further: potency means the concentration at half of the fitted maximal effect). Particulars: CHO-K1 GR-EFC translocation, beta-gal luminescence, 2 h. Put shortly: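 CHO-K1 cells expressing nuclear EA and GR-ED fragments of b-gal; compounds titrated up to 46 uM final, 2 h at 37 C. GR nuclear translocation read as complemented b-gal luminescence after 1 h RT detection.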

The target of assay [7] is Mitogen-activated protein kinase 10 (Mus musculus) (UniProt Q61831). Put plainly: JNK3 AlphaScreen Assay (AID 530).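 Further: kinase came from lysate of stimulated human HepG2 cells; signal reports phosphorylation of biotinylated GST-cJun 1-79 at Ser73 with 10 µM ATP; on the % scale 0 is the no-effect control and ±100 the full control effect.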 Particulars: JNK3 lysate, c-Jun phosphorylation; series mostly up to 57.1 µM. The method, boiled down:
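Pre-activated (IL-1β/TNFα) JNK3 in HepG2 lysates phosphorylates biotin-GST-cJun(1-79), 10 uM ATP; anti-phospho-cJun(Ser73) AlphaScreen read at room temperature, pH 7.6 Tris buffer. Compounds pre-incubated 15 min as titrations.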

For assay [8], the target named is 3',5'-cyclic-AMP phosphodiesterase 4B (Homo sapiens) (UniProt Q07343). Description: qHTS Assay for Inhibitors of PDE-IV (AID 607; active means well fitted activation curve with a large enough effect in the main read-out, with a control signal flat, not every such curve was filed as active; further: % of control where 0% means no effect). Conditions: HEK293 ACTOne CNG channel cells, membrane potential fluorescence; series mostly up to 22.9 µM. Put shortly:
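The readout is membrane depolarisation from a cAMP-sensing CNG channel, detected with a potential dye at ex 535/em 590. Cells were HEK293-derived (endogenous PDE-IV) at 1000 cells/well, titrated up to 22.9 uM final.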

A short description of assay [9]: qHTS Assay for Lipid Storage Modulators (AID 1519; calls by dose curve). Conditions: Drosophila S3 cells, BODIPY lipid droplet/cell ratio, laser cytometry, cells loaded with oleic acid; for activity change, negative = inhibition: at 57.5 µM (top of the series). The method, boiled down: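 Cells seeded at 5,000 per well were treated with compounds over a concentration series and loaded with oleic acid (400 uM, as added). Lipid droplet fluorescence (488 nm excitation, 500-530 nm channel) was read by laser-scanning cytometry and normalized to 20 uM Triacsin C.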

Assay [10] can be described thus: Primary qHTS for small molecule stabilizers of the endoplasmic reticulum resident proteome: Secreted ER Calcium Modulated Protein (SERCaMP) assay (AID 1508630; active means well fitted curve in the direction sought with a large enough effect; an effect the other way counts as inactive or inconclusive; further: on the % scale 0 is the no-effect control and ±100 the full control effect). Particulars: SH-SY5Y GLuc-SERCaMP (Gaussia luciferase released on ER calcium loss) secretion, thapsigargin, luminescence; series mostly up to 38.4 µM. The method, boiled down: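 GLuc-SERCaMP-expressing SH-SY5Y cells, pretreated 16 h with compound, are challenged with thapsigargin to empty ER calcium stores; after 4 h, coelenterazine is added directly to the medium and luminescence is imaged.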

The target of assay [11] is Cytochrome P450 2C9 (Homo sapiens) (UniProt P11712). Description: qHTS Assay for Inhibitors and Substrates of Cytochrome P450 2C9 (AID 883; active means well fitted curve in the direction sought with a large enough effect; an effect the other way counts as inactive or inconclusive; further: nearly all actives have a fitted effect of over 60% in size; further: potency means the concentration at half of the fitted maximal effect). Particulars: recombinant CYP2C9, luciferin-H luminescence, 60 min; series mostly up to 57.1 µM. Put shortly: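 Signal: luciferase luminescence reporting luciferin produced by CYP2C9. Conditions: 10nM enzyme, Luciferin-H 100uM at KM, 25mM KPO4, 37C, 60 min NADPH-driven reaction. Reference: 57uM sulphaphenazole as 100% inhibition.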
Sequence of Cytochrome P450 2C9 (Homo sapiens) (P11712 whole entry, looked up): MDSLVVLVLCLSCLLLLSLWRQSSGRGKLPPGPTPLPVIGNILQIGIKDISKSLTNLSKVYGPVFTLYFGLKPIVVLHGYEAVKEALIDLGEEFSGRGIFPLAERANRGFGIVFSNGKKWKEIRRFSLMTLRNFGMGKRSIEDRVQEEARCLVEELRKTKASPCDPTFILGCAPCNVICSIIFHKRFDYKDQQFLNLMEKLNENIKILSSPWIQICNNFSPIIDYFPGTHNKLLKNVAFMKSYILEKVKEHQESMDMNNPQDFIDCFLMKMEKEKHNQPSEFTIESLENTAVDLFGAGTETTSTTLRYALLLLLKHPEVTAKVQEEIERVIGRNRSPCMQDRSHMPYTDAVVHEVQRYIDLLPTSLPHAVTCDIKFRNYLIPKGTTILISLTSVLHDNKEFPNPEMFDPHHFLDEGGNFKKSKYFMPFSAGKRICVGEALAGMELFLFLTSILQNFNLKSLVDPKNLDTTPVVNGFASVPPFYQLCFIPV

For assay [12], the target named is Cytochrome P450 3A4 (Homo sapiens) (UniProt P08684). Description: qHTS Assay for Inhibitors and Substrates of Cytochrome P450 3A4 (AID 884; active means well fitted curve in the direction sought with a large enough effect; an effect the other way counts as inactive or inconclusive; further: nearly all actives have a fitted effect of over 50% in size; further: potency means the concentration at half of the fitted maximal effect). Conditions: recombinant CYP3A4, Luciferin-PPXE luminescence; series mostly up to 57.1 µM. Put shortly:
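20 nM human CYP3A4 with 25 uM Luciferin-PPXE (at KM) in 200 mM KPO4, preincubated 10 min with compound; NADPH regeneration started a 60 min RT reaction. Luciferin detected by luminescence, normalized to 57 uM ketoconazole as full inhibition.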

The target in assay [13] is Cytochrome P450 2D6 (Homo sapiens) (UniProt P10635). Description: qHTS Assay for Inhibitors and Substrates of Cytochrome P450 2D6 (AID 891; active means well fitted curve in the direction sought with a large enough effect; an effect the other way counts as inactive or inconclusive; further: nearly all actives have a fitted effect of over 60% in size; further: potency means the concentration at half of the fitted maximal effect). Conditions: recombinant CYP2D6, luciferin-ME EGE luminescence; series mostly up to 57.1 µM. The method, boiled down:
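Human CYP2D6 (5 nM) with 30 uM Luciferin-ME EGE (at Km) in 100 mM KPO4, compound preincubated 10 min, then NADPH regeneration system for 60 min at room temperature. Luciferin read by luminescence; normalized to 1.43 uM quinidine.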

Assay [14] concerns the target Cytochrome P450 2C19 (Homo sapiens) (UniProt P33261). Put plainly: qHTS Assay for Inhibitors and Substrates of Cytochrome P450 2C19 (AID 899; active means well fitted curve in the direction sought with a large enough effect; an effect the other way counts as inactive or inconclusive; further: nearly all actives have a fitted effect of over 60% in size; further: potency means the concentration at half of the fitted maximal effect). Particulars: recombinant CYP2C19, luciferin-H EGE luminescence; series mostly up to 57.1 µM. The method, boiled down:
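Signal comes from luciferase acting on luciferin released by CYP2C19-mediated hydroxylation of Luciferin-H EGE, 10uM (KM). Assay mix: 5nM enzyme, 50mM KPO4; 60 min at 37C with NADPH regeneration. Data normalized against 57uM ketoconazole.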

Assay [15] concerns the target Cytochrome P450 3A4 (Homo sapiens) (UniProt P08684). Put plainly: qHTS Assay for Activators of Cytochrome P450 3A4 (AID 885; active means well fitted curve in the direction sought with a large enough effect; an effect the other way counts as inactive or inconclusive; further: nearly all actives have a fitted effect of over 65% in size). Conditions: recombinant CYP3A4, Luciferin-PPXE luminescence, 60 min; series mostly up to 57.1 µM. The method, boiled down: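 Steps: enzyme/substrate mix dispensed; compound added, 10 min RT; NADPH regeneration solution added, 60 min RT; luciferin detection buffer stops reaction; 20 min later luminescence measured.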

The mark [16] stands for this setting: measured here: cell count channel max response.
[17] abbreviates: measured here: lipid channel max response.

Molecules are shown by their SMILES. Inconclusive results are not listed. Activity calls are given as the source filed them. Unless noted, the call rests on the fitted dose curve; in most records, active means well fitted curve in either direction with a large enough effect (not every such curve was filed as active); inconclusive means small, poorly fitted or top-dose-only effect, or another doubt; inactive means flat fitted curve, though single readings scatter.

The record followed here is PubChem BioAssay (NCATS).

Sequence of Glucocorticoid receptor (Homo sapiens) (P04150 whole entry, looked up, the tested form may be a part): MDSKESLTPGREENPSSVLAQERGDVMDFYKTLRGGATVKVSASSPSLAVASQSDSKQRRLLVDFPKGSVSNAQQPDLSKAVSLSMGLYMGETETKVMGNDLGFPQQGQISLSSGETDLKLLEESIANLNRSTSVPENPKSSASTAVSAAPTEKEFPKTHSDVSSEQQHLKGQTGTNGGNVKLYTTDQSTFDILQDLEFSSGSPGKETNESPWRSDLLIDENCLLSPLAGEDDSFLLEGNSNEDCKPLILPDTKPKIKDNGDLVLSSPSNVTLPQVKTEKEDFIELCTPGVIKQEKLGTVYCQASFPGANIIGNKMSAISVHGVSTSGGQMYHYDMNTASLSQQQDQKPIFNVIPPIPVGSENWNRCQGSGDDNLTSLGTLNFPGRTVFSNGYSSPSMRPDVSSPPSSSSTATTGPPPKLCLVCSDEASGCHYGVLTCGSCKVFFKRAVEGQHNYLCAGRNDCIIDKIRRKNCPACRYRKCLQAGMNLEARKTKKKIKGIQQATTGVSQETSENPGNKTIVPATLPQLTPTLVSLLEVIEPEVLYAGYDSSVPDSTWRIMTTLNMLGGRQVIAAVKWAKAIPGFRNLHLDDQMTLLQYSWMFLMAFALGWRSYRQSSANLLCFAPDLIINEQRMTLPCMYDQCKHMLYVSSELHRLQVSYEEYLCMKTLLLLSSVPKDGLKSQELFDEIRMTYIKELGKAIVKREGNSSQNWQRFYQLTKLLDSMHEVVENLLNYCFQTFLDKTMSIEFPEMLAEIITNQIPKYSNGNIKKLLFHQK
Sequence of 3',5'-cyclic-AMP phosphodiesterase 4B (Homo sapiens) (Q07343 whole entry, looked up): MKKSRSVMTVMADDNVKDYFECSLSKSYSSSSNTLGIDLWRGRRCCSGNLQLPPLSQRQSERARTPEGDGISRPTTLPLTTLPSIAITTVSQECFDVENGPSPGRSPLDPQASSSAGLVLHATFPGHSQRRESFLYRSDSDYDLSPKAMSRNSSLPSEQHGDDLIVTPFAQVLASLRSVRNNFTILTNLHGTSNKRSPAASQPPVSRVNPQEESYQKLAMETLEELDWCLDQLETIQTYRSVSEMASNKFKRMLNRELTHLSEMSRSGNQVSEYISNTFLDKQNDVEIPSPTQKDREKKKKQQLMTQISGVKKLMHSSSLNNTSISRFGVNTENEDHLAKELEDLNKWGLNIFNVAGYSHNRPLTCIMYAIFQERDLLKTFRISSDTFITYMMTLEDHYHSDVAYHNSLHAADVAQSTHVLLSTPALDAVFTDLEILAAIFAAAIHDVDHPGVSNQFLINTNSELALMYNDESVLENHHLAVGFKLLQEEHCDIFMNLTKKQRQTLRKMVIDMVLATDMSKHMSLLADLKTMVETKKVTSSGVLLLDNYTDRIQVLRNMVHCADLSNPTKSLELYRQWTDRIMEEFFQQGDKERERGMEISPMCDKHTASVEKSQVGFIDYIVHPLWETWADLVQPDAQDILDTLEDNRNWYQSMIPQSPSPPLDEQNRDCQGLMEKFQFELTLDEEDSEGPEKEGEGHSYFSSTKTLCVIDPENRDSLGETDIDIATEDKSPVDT
Sequence of Lysosomal acid glucosylceramidase (Homo sapiens) (P04062 whole entry, looked up): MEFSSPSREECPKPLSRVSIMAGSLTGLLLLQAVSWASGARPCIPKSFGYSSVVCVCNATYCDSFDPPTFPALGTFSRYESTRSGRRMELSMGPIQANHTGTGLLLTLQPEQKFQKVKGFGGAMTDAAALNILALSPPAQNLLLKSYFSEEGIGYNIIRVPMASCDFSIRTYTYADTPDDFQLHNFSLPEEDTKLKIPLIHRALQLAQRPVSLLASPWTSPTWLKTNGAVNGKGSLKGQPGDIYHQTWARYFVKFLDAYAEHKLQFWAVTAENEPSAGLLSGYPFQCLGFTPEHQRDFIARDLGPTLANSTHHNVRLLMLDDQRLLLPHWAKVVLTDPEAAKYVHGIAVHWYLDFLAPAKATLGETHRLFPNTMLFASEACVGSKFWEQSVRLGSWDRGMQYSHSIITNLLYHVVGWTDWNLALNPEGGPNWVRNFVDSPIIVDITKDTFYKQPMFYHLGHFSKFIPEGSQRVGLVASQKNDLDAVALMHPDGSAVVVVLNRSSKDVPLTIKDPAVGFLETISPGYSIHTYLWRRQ
Sequence of Cytochrome P450 3A4 (Homo sapiens) (P08684 whole entry, looked up): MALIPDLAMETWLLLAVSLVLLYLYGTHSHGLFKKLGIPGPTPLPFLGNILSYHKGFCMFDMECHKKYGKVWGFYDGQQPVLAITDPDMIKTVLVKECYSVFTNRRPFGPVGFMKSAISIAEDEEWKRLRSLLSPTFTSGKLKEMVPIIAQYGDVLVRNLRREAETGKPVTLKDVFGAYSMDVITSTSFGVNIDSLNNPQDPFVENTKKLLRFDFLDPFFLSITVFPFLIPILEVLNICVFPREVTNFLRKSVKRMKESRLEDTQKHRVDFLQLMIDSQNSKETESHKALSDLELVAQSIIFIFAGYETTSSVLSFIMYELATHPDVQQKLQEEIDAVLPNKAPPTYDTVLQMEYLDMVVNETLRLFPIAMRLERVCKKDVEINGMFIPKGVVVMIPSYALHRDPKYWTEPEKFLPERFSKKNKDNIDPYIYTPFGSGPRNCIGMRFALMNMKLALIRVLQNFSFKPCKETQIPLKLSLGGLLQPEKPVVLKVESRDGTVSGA
Sequence of Cytochrome P450 2D6 (Homo sapiens) (P10635 whole entry, looked up): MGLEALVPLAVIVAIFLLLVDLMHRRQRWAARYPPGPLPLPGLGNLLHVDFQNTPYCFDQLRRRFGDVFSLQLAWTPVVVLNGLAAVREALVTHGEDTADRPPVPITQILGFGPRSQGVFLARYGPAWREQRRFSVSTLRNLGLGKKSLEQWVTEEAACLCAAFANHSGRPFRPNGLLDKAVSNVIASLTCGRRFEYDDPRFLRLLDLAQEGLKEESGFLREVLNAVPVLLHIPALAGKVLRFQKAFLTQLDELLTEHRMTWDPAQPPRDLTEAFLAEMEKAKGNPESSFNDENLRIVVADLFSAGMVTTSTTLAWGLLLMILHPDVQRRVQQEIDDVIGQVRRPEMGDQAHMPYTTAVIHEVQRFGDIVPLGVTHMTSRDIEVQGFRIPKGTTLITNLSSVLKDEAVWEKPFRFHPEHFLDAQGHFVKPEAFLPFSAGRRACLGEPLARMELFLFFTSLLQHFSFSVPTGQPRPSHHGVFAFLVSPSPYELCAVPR
Sequence of Cytochrome P450 2C19 (Homo sapiens) (P33261 whole entry, looked up): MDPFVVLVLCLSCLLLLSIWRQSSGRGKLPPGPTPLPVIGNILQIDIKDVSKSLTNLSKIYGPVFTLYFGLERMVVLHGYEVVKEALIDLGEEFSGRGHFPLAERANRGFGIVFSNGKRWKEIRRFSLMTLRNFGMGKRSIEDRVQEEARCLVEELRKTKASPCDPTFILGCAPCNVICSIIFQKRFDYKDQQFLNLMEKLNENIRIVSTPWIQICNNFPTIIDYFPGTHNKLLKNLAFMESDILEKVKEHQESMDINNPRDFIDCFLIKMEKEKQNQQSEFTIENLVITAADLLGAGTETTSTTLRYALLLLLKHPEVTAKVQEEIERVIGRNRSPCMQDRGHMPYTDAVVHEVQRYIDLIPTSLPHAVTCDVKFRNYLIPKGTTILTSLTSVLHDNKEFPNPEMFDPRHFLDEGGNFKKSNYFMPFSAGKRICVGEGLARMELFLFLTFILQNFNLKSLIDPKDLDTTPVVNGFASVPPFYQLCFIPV

For the compound `COC(=O)N1CCC2(CC1)CN(C(=O)Nc1cccc(C#N)c1)C2`, the Potency in assay [1] is > 11.4 µM (inactive); in assay [6] it was > 46 µM (inactive). Also, the activity change, negative = inhibition in [2] was 2.52% (inactive); in [4] it was 6.57% (inactive); in assay [9], 4.73% (inactive). For the same compound, the Potency result in assay [3], in [8] and in assay [10] was “inactive” throughout. In addition, the activity, negative = inhibition in assay [5] is -1.88% (inactive). Besides, in [7], the result was inactive. Moreover, the max response is -0.334% in [9] (setting [16]) and 8.67% in assay [9] (setting [17]).

With `CC(C)NC(=O)N1CC[C@@]2(CCCN(C(=O)Oc3ccccc3)C2)C1`, the figures for the Potency in assay [1] and in [6] were > 11.4 µM (inactive) and > 46 µM (inactive), respectively. Also, the activity change, negative = inhibition was 6.59% (inactive) in [2], -15.6% (inactive) in assay [4] and 1.37% (inactive) in assay [9]. Also, the Potency result in assay [3], in assay [8], in assay [11], in assay [12], in assay [13] and in [14] was “inactive” throughout. In [10], the Potency result is “inactive”. Besides, the activity, negative = inhibition in assay [5] was -4.24% (inactive). The compound was classed as inactive in [7]. The max response in assay [9] (setting [16]) stood at 8.74%; in assay [9] (setting [17]) it was 17.3%.

As to `Cc1noc(C)c1C(=O)N1CCC2(CC1)CN(C(=O)Nc1cccc(F)c1)C2`, the Potency is > 11.4 µM (inactive) in [1] and > 46 µM (inactive) in assay [6]. The activity change, negative = inhibition in assay [2] is 6.42% (inactive); in assay [4], 19.9% (inactive); in assay [9], 1.43% (inactive). Besides, the Potency entry in assay [3], in assay [8] and in [10] was “inactive” throughout. For the same compound, the activity, negative = inhibition in assay [5] was 0.457% (inactive). In addition, the result in [7] was inactive. The max response in assay [9] (setting [16]) was -7.63%; in assay [9] (setting [17]), -0.901%.

Regarding `O=C(c1cc(C(F)(F)F)cc(C(F)(F)F)c1)N1CCC[C@@]2(CCN(Cc3ccncc3)C2)C1`, the Potency in assay [1] was > 11.4 µM (inactive); in assay [3], 12.6 µM (active); in [6] it was > 46 µM (inactive); in assay [11], 0.0794 µM (active); in assay [12], 0.501 µM (active); in assay [13], 5.01 µM (active). Moreover, in assay [14], the Potency was 0.199 µM (active). In addition, the activity change, negative = inhibition is -6.9% (inactive) in assay [2], -25.1% (inactive) in assay [4] and 7.2% (inactive) in assay [9]. Also, the activity, negative = inhibition in assay [5] was -8.97% (inactive). Besides, in [7], the call was inactive. Besides, the Potency entry in assay [8], in assay [15] and in [10] was “inactive” each time. Also, the values for the max response in assay [9] (setting [16]) and in [9] (setting [17]) were 20.1% and 28.8%, respectively.

As to `CN1CC[C@@]2(CCCN(C(=O)c3cccc(F)c3)C2)C1`, the Potency in [1] is > 11.4 µM (inactive); in [6], > 46 µM (inactive). In addition, the activity change, negative = inhibition was -5.96% (inactive) in assay [2], -2.53% (inactive) in [4] and 3.45% (inactive) in assay [9]. Also, the Potency entry in assay [3], in assay [8] and in assay [10] was “inactive” in each case. Further, the activity, negative = inhibition in assay [5] was -8.35% (inactive). In assay [7], the outcome was inactive. Besides, the max response is 3.46% in [9] (setting [16]) and 12.3% in [9] (setting [17]).

As to `COCC(=O)N1CCC[C@@]2(CCN(C(=O)Nc3ccc(OC)cc3)C2)C1`, the Potency in assay [1] was > 11.4 µM (inactive); in assay [6], > 46 µM (inactive). Also, the figures for the activity change, negative = inhibition in assay [2], in [4] and in assay [9] were -7.62% (inactive), 11.4% (inactive) and 0.357% (inactive), respectively. For the same compound, the Potency entry in assay [3], in assay [8] and in [10] was “inactive” in each case. For the same compound, the activity, negative = inhibition in [5] is 6.35% (inactive). The outcome in assay [7] was inactive. For the same compound, the max response in assay [9] (setting [16]) is 1.93%; in assay [9] (setting [17]), 5.76%.

As for `O=C(Nc1cccc(F)c1)N1CCC2(CC1)CCN(C(=O)c1csnn1)CC2`, the Potency is > 11.4 µM (inactive) in [1] and > 46 µM (inactive) in assay [6]. The figures for the activity change, negative = inhibition in assay [2], in [4] and in [9] were -8.39% (inactive), 26.3% (inactive) and 5.59% (inactive), respectively. For the same compound, the Potency entry in [3], in assay [8] and in assay [10] was “inactive” throughout. The activity, negative = inhibition in assay [5] was -9.77% (inactive). The compound was called inactive in assay [7]. Besides, the max response in assay [9] (setting [16]) was 12.6%; in assay [9] (setting [17]) it was 21.6%.

Consider `O=S(=O)(c1ccccc1)N1CCC2(CC1)CN(c1ncccn1)C2`, for which the Potency in [1] is > 11.4 µM (inactive); in assay [6] it was > 46 µM (inactive). The values for the activity change, negative = inhibition in assay [2], in assay [4] and in [9] were -2.52% (inactive), 26.7% (inactive) and 4.75% (inactive), respectively. In addition, the Potency entry in assay [3], in assay [8] and in [10] was “inactive” in each case. In assay [5], the activity, negative = inhibition is -1.43% (inactive). Also, the result in assay [7] was inactive. Also, the max response in assay [9] (setting [16]) came out at 14.7%; in assay [9] (setting [17]), 20.8%.

In the case of `COC(=O)N1CCC[C@@]2(CCN(C(=O)Nc3ccccc3)C2)C1`, the results for the Potency in assay [1], in [3] and in assay [6] were > 11.4 µM (inactive), 12.6 µM (active) and > 46 µM (inactive), respectively. In addition, the activity change, negative = inhibition in assay [2] is -3.51% (inactive); in [4], 8.29% (inactive); in assay [9] it was 3.74% (inactive). Further, the activity, negative = inhibition in assay [5] was -0.455% (inactive). The result in assay [7] was inactive. The Potency entry in [8] and in [10] was “inactive” throughout. Moreover, the max response was -3.53% in assay [9] (setting [16]) and 3.51% in assay [9] (setting [17]).
